Activity calls are given as the source filed them. Rule for the calls: active = hit-call score of the fitted dose curve at least 0.9, where 1 is the maximum; inactive = score below 0.9.

This experiment concerns the target human CDK2/CyclinA CMGC Kinase, CDK2 (gene 1017) (UniProt P24941). Kind of experiment: ERF_FR_ENZ_hCDK2: Eurofins (ERF) Enzymatic Radiometric [Km ATP] KinaseProfiler LeadHunter Assay for human CDK2/CyclinA CMGC Kinase. How it is done:
ERF_FR_ENZ_hCDK2 is a biochemical, single-readout assay that uses extracted gene-proteins in a cell-free assay. Measurements were taken 0.5 hour after chemical dosing in a 96-well plate. See CDK2 /CyclinA Human CMGC Kinase Enzymatic LANCE Assay [Km ATP], Cerep.ERF_FR_ENZ_hCDK2 is an assay component calculated from the ERF_FR_ENZ_hCDK2 assay. It is designed to measure enzyme activity using a type of enzyme reporter as detected by fluorescence intensity with LANCE technology.Data from the assay component ERF_FR_ENZ_hCDK2 was analyzed at the assay endpoint, ERF_FR_ENZ_hCDK2, in the positive analysis fitting direction relative to DMSO as the negative control and baseline of activity. Using a type of enzyme reporter, loss-of-signal activity can be used to understand changes in enzymatic activity as they relate to gene CDK2. To generalize the intended target to other relatable targets, this assay endpoint is annotated to the kinase intended target family, where the subfamily is serine/threonine kinase.
CDK2/cyclinA (h) is incubated with 8 mM MOPS pH 7.0, 0.2 mM EDTA, 0.1 mg/mL histone H1, 10 mM MgAcetate and [gamma-33P]-ATP (specific activity and concentration as required). The reaction is initiated by the addition of the Mg/ATP mix. After incubation for 40 minutes at room temperature, the reaction is stopped by the addition of phosphoric acid to a concentration of 0.5%. […]
For the molecule `COc1cc(CCC(=O)CC(=O)CCc2ccc(O)c(OC)c2)ccc1O`, the outcome was inactive.

As to `O=C(/C=C/c1ccc(O)cc1)CC(=O)/C=C/c1ccc(O)cc1`, the call was inactive.

The values above are taken from PubChem BioAssay AID2284064 (EPA ToxCast).
